PubChem BioAssay
Active and inactive are the calls of the source.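 Rule for the calls, unless noted: active = compound raises GLP1 secretion from the human gut endocrine cells, with no numeric limit stated; inactive = the rest.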

Tests used:
[1] = stimulators of nuclear beta-catenin in C2C12, primary screen, imaging, WNT3A-conditioned medium, mouse C2C12, NPC library (AID 1117326; in the data active = nuclear beta-catenin stimulation mostly above about 4.2%, no sharp cut-off; inactive = mostly below about 10%; note: reference of the scale not given here); settings: stronger effect = higher value
[2] = stimulators of insulin release from INS-1E, primary screen, cell-based, 5 mM glucose, NPC library (AID 1117329;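 active = compound raises insulin release from rat beta cells at 5 mM glucose, no numeric limit stated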; note: reference of the scale not given here); settings: rat INS-1E insulin secretion, at 10 µM, stronger effect = higher value
[3] = growth inhibition of GSK3B-pretreated HCT116 cells – cell-based, CellTiter-Glo, 0.2 to 20 µM (AID 1117336;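 active = compounds lowering colon cancer cell viability after pretreatment blocking the GSK3B kinase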); settings: HCT116 viability after GSK3B inhibitor, at 20 µM, stronger effect = higher value
[4] = inhibition of endothelial tube formation, primary screen, imaging, VEGF stimulated, CD31 staining, tube area, NPC library (AID 1117340;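 active = compound that reduces growth-factor-driven endothelial tube area in a mixed cell culture, no cutoff stated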); settings: VEGF-stimulated ADSC/ECFC co-culture, at 10 µM, stronger effect = higher value
[5] = glucagon-like peptide 1 release enhancers, primary assay, NCI-H716 cell line, NPC library (AID 1117341); settings: NCI-H716 cells, at 10 µM, stronger effect = higher value; note: reference of the scale not given here
[6] = HCT116 colon cancer cell growth inhibition, primary screen, CellTiter-Glo luminescence, NPC library (AID 1117342;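 active = compounds that lower survival of HCT116 colon cancer cells in the luminescence readout, no numeric limit stated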); settings: at 20 µM (top of the series)
[7] = CellTiter-Glo luminescent readout of SW480 viability loss, NPC library primary (AID 1117343;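 active = compounds that lower viability of the colon cancer cells in the luminescence readout, with no numeric limit stated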); settings: CellTiter-Glo luminescence; at 20 µM (top of the series)
[8] = decreased DLD-1 cellular survival, CellTiter-Glo luminescent readout, NPC compound collection, primary HTS (AID 1117346;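 active = compounds that lower survival of DLD-1 colon cancer cells in the luminescence readout, no cutoff given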); settings: DLD-1 viability, CellTiter-Glo luminescence; at 20 µM (top of the series)

Structure (SMILES) | nuclear beta-catenin stimulation ([1]; at 10 µM) | nuclear beta-catenin stimulation ([1]; stimulation, at 2 µM) | insulin secretion stimulation [2] | viability decrease [3] | tube area decrease [4] | GLP1 secretion stimulation [5] | inhibition of viability [6] | viability decrease (inhibition) [7] | viability decrease (inhibition) [8]
CCOC(=O)c1ccc(O)c(O)c1 | 4.9% (inactive) | 3.4% | 4% (inactive) | 88.4% (active) | 24% (inactive) | -0.3% (inactive) | 63.9% (active) | 77.7% (active) | 56.4% (active)
COC(=O)c1nc(Cl)c(Cl)nc1N | 15.9% (active) | 84.9% | 2.2% (inactive) | 82.2% (active) | 110% (active) | 4.1% (inactive) | 75% (active) | 132% (active) | 101% (active)
Cc1nc(C2CCCCC2)c(-c2ccc(S(N)(=O)=O)c(F)c2)o1 | 2.5% (inactive) | 4.1% | 1.4% (inactive) | 21% (inactive) | 24% (inactive) | 1.8% (inactive) | -0.63% (inactive) | 6.3% (inactive) | 3.1% (inactive)
Nc1ccc2c(c1)CN1C(=O)c3ccccc3C1=N2 | 3.6% (inactive) | -0.3% | 4.2% (inactive) | 44.4% (inactive) | 44.6% (active) | 2% (inactive) | 13.1% (inactive) | 79.4% (active) | 28.1% (inactive)
Cc1c(I)c(=O)n(-c2ccccc2)n1C | -0.6% (inactive) | 0.4% | 0.4% (inactive) | -4.55% (inactive) | 1.2% (inactive) | 0.6% (inactive) | -8.9% (inactive) | 26.3% (inactive) | 33.4% (inactive)
CC1c2ccccc2CN1NC(=O)c1ccc(Cl)c(S(N)(=O)=O)c1 (centres undefined) | 1.2% (inactive) | 4.6% | 1.65% (inactive) | 26.4% (inactive) | -9.7% (inactive) | -1.8% (inactive) | 1.4% (inactive) | -21.1% (active) | -10.8% (inactive)
CCN(CC)CCN | 0.4% (inactive) | -1.7% | 1.7% (inactive) | -6% (inactive) | 5.8% (inactive) | -1% (inactive) | -0.4% (inactive) | 1.2% (inactive) | -10.7% (inactive)
CC(C)[N+](C)(C)CC(O)COc1cccc2ccccc12 (centres undefined) | -2.3% (inactive) | -0.7% | 2.4% (inactive) | 7.2% (inactive) | -21% (inactive) | 3% (inactive) | 34.1% (inactive) | -0.7% (inactive) | 5.7% (inactive)
CC(C)C[C@H](NC(=O)CNC(=O)[C@H](Cc1ccc(O)cc1)NC(=O)[C@H](CO)NC(=O)[C@H](Cc1c[nH]c2ccccc12)NC(=O)[C@H](Cc1cnc[nH]1)NC(=O)[C@@H]1CCC(=O)N1)C(=O)N[C@@H](CCCN=C(N)N)C(=O)N1CCC[C@H]1C(=O)NCC(N)=O (stereo in doubt) | -1% (inactive) | -0.5% | -0.4% (inactive) | 0.3% (inactive) | 19.8% (inactive) | 6% (inactive) | 6.7% (active) | 11.3% (inactive) | -1.2% (inactive)
O=C(c1cc(O)c(O)c(O)c1)c1ccc(O)c(O)c1O | 1% (inactive) | 17.1% | 6.1% (inactive) | 98.2% (active) | 8.9% (inactive) | 4.8% (inactive) | 69.7% (active) | 103% (active) | 58.6% (active)
C#Cc1ccc(-c2ccccc2F)cc1 | -1.3% (inactive) | -2.1% | 0.3% (inactive) | -3.5% (inactive) | 7.2% (inactive) | -0.7% (inactive) | 0.6% (inactive) | -12.8% (inactive) | 18.8% (inactive)
CC(=O)SCC(CC(=O)c1ccc(C)cc1)C(=O)O (centres undefined) | 0.5% (inactive) | -0.4% | 2.9% (inactive) | -5.5% (inactive) | -18.7% (inactive) | 1.4% (inactive) | -12.2% (inactive) | -19.1% (inactive) | -15.2% (inactive)
CC(C)CCC[C@@H](C)[C@H]1CC[C@H]2[C@@H]3CC=C4C[C@@H](O)CC[C@]4(C)[C@@H]3CC[C@]12C | -0.4% (inactive) | -1% | 1% (inactive) | 26.9% (inactive) | 37.5% (inactive) | -2.1% (inactive) | 43.2% (inactive) | 52.2% (active) | 41.9% (inactive)
CCCC(=O)Nc1ccc(O)c(C(C)=O)c1 | 1.7% (inactive) | 0.4% | 3.1% (inactive) | -4.4% (inactive) | -7% (inactive) | -3.4% (inactive) | 2.9% (inactive) | -3.5% (inactive) | 2.6% (inactive)
CCOC(=O)C(=O)c1csc(NC=O)n1 | -0.7% (inactive) | -0.8% | 2.4% (inactive) | -15.5% (inactive) | -9.4% (inactive) | -2% (inactive) | 1.1% (inactive) | -10.2% (inactive) | 7.8% (inactive)
CCC(=O)Oc1ccc2c(c1)CC[C@@H]1[C@@H]2CC[C@@]2(C)[C@H]1C[C@@H](OC(=O)CC)[C@@H]2OC(=O)CC | 1.7% (inactive) | 1.2% | 2.5% (inactive) | -51.4% (inactive) | 28.9% (inactive) | -6.9% (inactive) | 31.7% (inactive) | 67.4% (active) | -2.6% (inactive)
